{
  "source": "PubChem BioAssay",
  "data": [
    {"system": "not listed separately", "assay": "inhibitors of PAF-induced NFkB signaling in CF airway cells, dose response, cell-based, uHTS hits, panel, cytotoxicity readout (AID 624344)", "conditions": "CF bronchial epithelial cells, PAF-induced NFkB reporter inhibition, with PAF, run 2; at 79 µM (top of the series) unless noted; in the data active = activity above about 50%; inactive = the rest", "values": [
      {"smiles": "Cc1ccc(NC(=O)Nc2cccc([N+](=O)[O-])c2)cc1F", "inhibition": "113%"},
      {"smiles": "Cc1cccc(NC(=O)c2nc[nH]c2C(=O)NCCCNC(=O)c2[nH]cnc2C(=O)Nc2cccc(C)c2)c1", "inhibition": "75.5%"},
      {"smiles": "CC(C)C[C@@H](CN1CCC[C@@H]1CN1C(=S)NC[C@@H]1Cc1ccc(O)cc1)N1C[C@H](Cc2ccc(O)cc2)N(CC2CCCCC2)C1=S", "inhibition": "118%"},
      {"smiles": "Cc1cc2cc(CCNC(=O)C(=O)c3c[nH]c4ccccc34)c(=O)[nH]c2cc1C", "inhibition": "95.5%"},
      {"smiles": "Oc1ccc(Nc2ncnc3scc(-c4ccccc4)c23)cc1", "inhibition": "41%"},
      {"smiles": "O=[N+]([O-])c1cccc(/C=N/Nc2cc(N3CCOCC3)ncn2)c1", "inhibition": "102%"},
      {"smiles": "O=C(Nc1ccc(N2CCN(C(=O)c3ccccc3F)CC2)cc1)c1cncc(Br)c1", "inhibition": "99.6%"},
      {"smiles": "C=C1C(=O)O[C@@H]2[C@H]1CC[C@H](C)[C@]1(O)CCC(=O)[C@@]21C", "inhibition": "108%"},
      {"smiles": "O=C(NCCC1=CCCCC1)c1coc(=O)c(Br)c1", "inhibition": "74.3%"},
      {"smiles": "COc1ccc2[nH]cc(C(=O)CCl)c2c1", "inhibition": "99.6%"},
      {"smiles": "Cc1cc(C)nc(Sc2ncnc(N)c2[N+](=O)[O-])n1", "inhibition": "88.9%"},
      {"smiles": "CCCC1/C(=N/O)CC(c2ccccc2)NC1c1ccccc1", "note": "(configuration not stated)", "inhibition": "98.7%"},
      {"smiles": "O=c1[nH]nc(Sc2ncnc3sccc23)n1CCc1ccccc1", "inhibition": "105%"},
      {"smiles": "Cc1cccc(C)c1NS(=O)(=O)c1ccc(-c2cnc(C3CC3)o2)cc1", "inhibition": "105%"},
      {"smiles": "COc1cccc(-c2ccc3ncnc(NCc4ccc5c(c4)OCO5)c3c2)c1", "inhibition": "113%"},
      {"smiles": "N#CC(C#N)=C1SC(=Nc2ccccc2)C(=Nc2ccccc2)N1c1ccccc1", "inhibition": "99.1%"},
      {"smiles": "C=CC[C@]12CC=CC(=O)[C@@]1(O)O[C@H](c1ccc(OC)c(OC)c1)[C@H]2C", "inhibition": "87.5%"},
      {"smiles": "CC(C)Cc1nc2oc3c(NCC4CCCO4)ncnc3c2c2c1CCC2", "note": "(configuration not stated)", "inhibition": "98.5%"},
      {"smiles": "C[C@@H]1CN([C@H](C)CO)C(=O)c2cc(NC(=O)Nc3ccc(C(F)(F)F)cc3)ccc2O[C@H]1CN(C)S(=O)(=O)c1cccs1", "inhibition": "96.8%"},
      {"smiles": "COc1ccc(-c2cc(=O)oc3c(C)c(O)ccc23)cc1", "inhibition": "101%"},
      {"smiles": "C=CCOc1c(OC)cc(/C=N/Nc2cccc(C(=O)O)c2)c(Br)c1Br", "inhibition": "105%"},
      {"smiles": "Cc1nc(N2CCC(C(N)=O)CC2)c2c(-c3cccs3)csc2n1", "inhibition": "93.8%"},
      {"smiles": "CC1CCc2c(sc3ncnc(N4CCOCC4)c23)C1", "note": "(configuration not stated)", "inhibition": "101%"},
      {"smiles": "CC(C)C[C@H]1CNC(=S)N1C[C@H]1CCCN1C[C@H](Cc1ccccc1)N1C[C@H](Cc2ccc(O)cc2)N(CC2CCCCCC2)C1=S", "inhibition": "112%"},
      {"smiles": "O=C(Nc1cccc(S(=O)(=O)N2CCCCC2)c1)Nc1ccc(Cl)cc1Cl", "inhibition": "117%"},
      {"smiles": "O=C(c1nnsc1S(=O)c1ccc(Cl)cc1)N1CCOCC1", "note": "(configuration not stated)", "inhibition": "110% [at 19.8 µM]"},
      {"smiles": "COc1ccc(-c2cc(NC=O)c3ncc(-c4ccc(OC)c(OC)c4)n3c2)c(OC)c1", "inhibition": "86.2%"},
      {"smiles": "COc1ccc(-n2c(C)c(C(C)=O)c3cc(O)ccc32)cc1", "inhibition": "95.2%"},
      {"smiles": "CCc1cc(SC#N)cc(C)c1NC(=O)CCl", "inhibition": "99.9%"},
      {"smiles": "Fc1ccc(-n2cc(-c3ccccc3)c3c(N4CCOCC4)ncnc32)cc1", "inhibition": "102%"},
      {"smiles": "O=C1OC(c2ccccc2)(c2cc(Br)ccc2O)c2ccccc21", "note": "(configuration not stated)", "inhibition": "116%"},
      {"smiles": "C#CCN(C[C@@H]1[C@@H](OC(=O)NCc2ccco2)[C@@H](OC(=O)NCc2ccco2)Cn2c(=O)ccc(=O)n21)S(=O)(=O)c1ccc(C)cc1", "inhibition": "111%"},
      {"smiles": "COc1ccc(C2CNC(=O)C2)cc1OC1CCCC1", "note": "(configuration not stated)", "inhibition": "81.6%"},
      {"smiles": "Cc1cccc(N(Cc2cc(=O)[nH]c3ccccc23)C(=O)CCl)c1", "inhibition": "90.7%"},
      {"smiles": "Cc1cc(C)c(O)c(CN(C)Cc2cc(Cl)cc(Cl)c2O)c1", "inhibition": "101%"},
      {"smiles": "CC1(Cc2ccc(Cl)cc2)C(=O)Nc2ccc(-c3cccnc3)cc21", "note": "(configuration not stated)", "inhibition": "102%"},
      {"smiles": "Cc1ccc(Sc2c(C=O)c3ccccc3n2C)cc1", "inhibition": "104%"},
      {"smiles": "CS(=O)(=O)c1ncc(Cl)c(C(=O)Nc2ccc(OC(F)F)cc2)n1", "inhibition": "90.1%"},
      {"smiles": "COc1ccc(OC)c(N(CCN2C(=O)c3ccccc3C2=O)C(=O)CCl)c1", "inhibition": "101%"},
      {"smiles": "CCOC(=O)C1=C(CC)Nc2ccccc2N=C1NC(=O)Nc1ccc(Cl)c(Cl)c1", "inhibition": "103%"}
    ]},
    {"target": "Tumor necrosis factor receptor superfamily member 10B (Homo sapiens) (UniProt O14763)", "sequence (O14763 whole entry, looked up)": "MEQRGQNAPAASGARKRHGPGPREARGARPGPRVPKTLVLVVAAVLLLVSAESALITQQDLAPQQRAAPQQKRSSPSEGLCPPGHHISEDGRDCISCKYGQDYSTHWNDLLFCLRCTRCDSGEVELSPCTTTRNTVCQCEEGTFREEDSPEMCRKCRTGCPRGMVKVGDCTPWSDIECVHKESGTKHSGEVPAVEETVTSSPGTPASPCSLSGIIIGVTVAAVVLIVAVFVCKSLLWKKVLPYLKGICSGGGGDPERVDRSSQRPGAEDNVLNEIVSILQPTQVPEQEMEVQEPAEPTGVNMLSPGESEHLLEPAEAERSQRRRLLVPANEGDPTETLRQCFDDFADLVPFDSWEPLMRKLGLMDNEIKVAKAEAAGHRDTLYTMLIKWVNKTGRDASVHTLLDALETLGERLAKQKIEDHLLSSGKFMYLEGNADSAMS", "assay": "caspase-8 TRAIL sensitization, hit retest, confirmation, cell-based, NB7+caspase-8, with/without TRAIL, luminescence panel (AID 651596)", "conditions": "NB7 neuroblastoma + caspase-8, TRAIL sensitization, luminescence viability, with TRAIL, mean of runs, at 10 µM, stronger effect = higher value", "units": {"activity": "%"}, "values": [
      {"smiles": "O=C(NCCC1=CCCCC1)c1coc(=O)c(Br)c1", "activity": 76.4},
      {"smiles": "COc1ccc2[nH]cc(C(=O)CCl)c2c1", "activity": 99.1},
      {"smiles": "N#CC(C#N)=C1SC(=Nc2ccccc2)C(=Nc2ccccc2)N1c1ccccc1", "activity": 92.6},
      {"smiles": "Cc1cccc(N(Cc2cc(=O)[nH]c3ccccc23)C(=O)CCl)c1", "activity": 98.3},
      {"smiles": "COc1ccc(OC)c(N(CCN2C(=O)c3ccccc3C2=O)C(=O)CCl)c1", "activity": 98.7},
      {"smiles": "CCOC(=O)C1=C(CC)Nc2ccccc2N=C1NC(=O)Nc1ccc(Cl)c(Cl)c1", "activity": 63.9}
    ]},
    {"system": "not listed separately", "assay": "caspase-8 TRAIL sensitization, hit retest, confirmation, cell-based, NB7+caspase-8, with/without TRAIL, luminescence panel (AID 651596)", "conditions": "NB7 neuroblastoma + caspase-8, without TRAIL, luminescence viability, without TRAIL, mean of runs, at 10 µM", "units": {"activity": "%"}, "values": [
      {"smiles": "O=C(NCCC1=CCCCC1)c1coc(=O)c(Br)c1", "activity": 22.7},
      {"smiles": "COc1ccc2[nH]cc(C(=O)CCl)c2c1", "activity": 99.2},
      {"smiles": "N#CC(C#N)=C1SC(=Nc2ccccc2)C(=Nc2ccccc2)N1c1ccccc1", "activity": 83.6},
      {"smiles": "Cc1cccc(N(Cc2cc(=O)[nH]c3ccccc23)C(=O)CCl)c1", "activity": 98.5},
      {"smiles": "COc1ccc(OC)c(N(CCN2C(=O)c3ccccc3C2=O)C(=O)CCl)c1", "activity": 97.6},
      {"smiles": "CCOC(=O)C1=C(CC)Nc2ccccc2N=C1NC(=O)Nc1ccc(Cl)c(Cl)c1", "activity": 64.3}
    ]}
  ]
}
